Assay outcomes (PubChem BioAssay)
ASK1 inh: inhibitors of human ASK1 kinase; Q99683; AlphaScreen MKK6 phosphorylation by ASK1, luminescence; 0.99% of 22,000 active; inhibition, % at 7.44 µM; in the data active means inhibition above about 35%
ULK1 primary: human ULK1 kinase inhibition, primary screen. inhibition, % at 5.96 µM. 1.9% of 30,000 active. O75385. AID 1259251. AlphaScreen Atg13 phosphorylation by ULK1, luminescence; in the data active means inhibition above about 43%
AlphaScreen intf: AlphaScreen optical interference dose response, ASK1 counter-screen. IC50, µM. AlphaScreen TruHits beads, signal interference counterscreen. AID 1159604. shares compounds with ASK1 inh. 20% of 220 active;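 active means IC50 of 10 µM or lower in the counterscreen; inactive means IC50 above 10 µM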;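 further: loss of AlphaScreen light from TruHits beads alone with no ASK1 enzyme present; potency of signal reduction so a low IC50 flags an assay artifact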
Large screens that a line does not name were inactive (follow-up assays come after a bar, where shown). A selection: hits, their analogues and other compounds. The true share with any hit is near 2.5%.

CC(C)n1c(Nc2cccc(N(C)C)c2)nc2c(NC3CCN(Cc4ccccc4)CC3)ncnc21	ASK1 inh 38.2 | AlphaScreen intf inactive
O=C(NC1CCN(Cc2ccccc2)CC1)c1ccnc(N2CCCC2CO)c1 (stereo not given)	none
COc1ccc(CCNc2ccnc(Nc3cccc(N(C)C)c3)n2)cc1	ASK1 inh 38.0 | AlphaScreen intf inactive
c1ccc(CCn2nc(-c3ccnc(Nc4ccc(N5CCOCC5)cc4)c3)cc2Nc2ccccc2)cc1	ASK1 inh 56.2 | AlphaScreen intf inactive
COc1cc2nc(Nc3ccc4ncccc4c3)nc(Nc3ccc(N4CCOCC4)cc3)c2cc1OC	none
CC(=O)Nc1ccc(Nc2nc(N3CCN(Cc4ccc5c(c4)OCO5)CC3)nc3c2ncn3-c2ccsc2)cc1	none
Cc1cc(NC2CCN(Cc3ccccc3)CC2)nc(Nc2cccc(N(C)C)c2)n1	ASK1 inh 50.0 | AlphaScreen intf 8.58
O=C(NC1CCN(Cc2ccccc2)CC1)c1cccc(Nc2cccnc2)c1	none
Cc1cc(C(C)(C)NC(=O)C(Br)C(C)(C)C)cc(C)n1 (stereo not given)	none (no result: ASK1 inh)
O=C(NCCN1CCCCC1)/C(=N\O)c1ccccn1	none (no result: ASK1 inh)
CC(=O)Nc1cccc(-c2cn[nH]c2-c2ccc(F)cc2)c1	none
CCNc1cc(Nc2ccc(N3CCOCC3)cc2)nc(N)n1	none
COc1cc2nc(Nc3ccc(N4CCOCC4)cc3)nc(Nc3ccccc3)c2cc1OC	ASK1 inh 56.2 | AlphaScreen intf 8.51
COc1ccc(CCNc2nc(Nc3cccc(N(C)C)c3)nc3cc(OC)c(OC)cc23)cc1	ASK1 inh 61.1 | AlphaScreen intf 7.62
Nc1nc(NC2CC2)cc(N2CCOCC2)n1	none
NC(=O)c1ccccc1Nc1cc(NC(=O)Cc2ccc3c(c2)OCO3)ncc1Cl	none
Cc1ccc(-c2ncn(-c3ccc(Nc4nccc(-c5cncc(N6CCOCC6)c5)n4)cc3)n2)cn1	ASK1 inh 41.5 | AlphaScreen intf inactive
COc1cc(NC(=O)c2cccc(-n3cc(NC(=O)Nc4ccccc4C)cn3)c2)ccc1N1CCOCC1	none
CCn1c(C2COc3ccccc3O2)nc2ccc(-c3ccnc(N)n3)cc21 (stereo not given)	none
CC(=O)Nc1ccc(Nc2nc(Nc3ccc4ncccc4c3)nc3c2ncn3CCN2CCCC2=O)cc1	none
Cc1ncn(-c2ccc(Nc3nccc(-c4cc(F)cc(-c5cn[nH]c5C)c4)n3)cc2)n1	ASK1 inh 48.1 | AlphaScreen intf inactive
CC(C)n1c(Nc2nc3ccccc3n2C)nc2c(NCCCN3CCCC3=O)ncnc21	none
COc1cc(Nc2cc(NCc3cccc(C(F)(F)F)c3)ncn2)cc(OC)c1OC	none
Cc1nc(C)n(-c2ccc(Nc3nccc(-c4cc(F)cc(-c5ncco5)c4)n3)cc2)n1	ASK1 inh 37.7 | AlphaScreen intf inactive
CC[C@@H](C)[C@H]1O[C@]2(CC[C@@H]1C)C[C@@H]1C[C@@H](C/C=C(\C)C(O[C@H]3C[C@H](OC)C(O[C@H]4C[C@H](OC)[C@@H](O)[C@H](C)O4)[C@H](C)O3)[C@@H](C)/C=C/C=C3\CO[C@@H]4[C@H](O)C(C)=C[C@@H](C(=O)O1)[C@]34O)O2 (stereo not given in full) (tested in a mixture with another compound)	none (no result: ASK1 inh)
COc1cc2nc(NC3CCN(Cc4ccccc4)CC3)nc(Nc3cc(OC)c(OC)c(OC)c3)c2cc1OC	none
Cc1cc(Nc2ccccc2)nc(Nc2ccncn2)n1	none
c1nc2nc(Nc3ccc(N4CCOCC4)cc3)nc(Nc3ccc(N4CCOCC4)cc3)c2[nH]1	none
CCCNc1nc(N2CCN(c3ccccn3)CC2)nc2c1ncn2-c1ccsc1	none
Cc1cnc(Nc2ccc(N3CCOCC3)cc2)nc1Nc1ccc(N2CCOCC2)cc1	none
COc1cc2nc(Nc3ccccc3)nc(Nc3ccc(N4CCOCC4)cc3)c2cc1OC	ASK1 inh 48.0 | AlphaScreen intf 9.53
Cc1[nH]ncc1-c1cc(F)cc(-c2ccnc(Nc3ccc(-n4cnc(C(F)(F)F)n4)cc3)n2)c1	none
Cc1cc(-c2ccccc2)nc(Nc2cccc(S(N)(=O)=O)c2)n1	none
